Test results: the supplement of paper PMC12339681
Counter-ions that a name gives are not always drawn.

tested on: PBMC-derived induced microglia-like cells (piMGLC); test: synaptosome phagocytic index relative to DMSO control (fraction of DMSO); higher = more phagocytosis; details: concentration: 10 uM (2 uM for compounds listed in Table S2); pretreatment time: 24 h; assay time: 3 h

Structure (SMILES)	synaptosome phagocytic index
CCNc1nc(Nc2cc(F)c(C(=O)N3CCOCC3)cc2OC)ncc1C(F)(F)F [GNE-7915_(tosylate)]	0.359
CCC(CC)O[C@@H]1C=C(C(=O)O)C[C@H](N)[C@H]1NC(C)=O [Oseltamivir_acid]	0.782
CN1CC[C@H](c2c(O)cc(O)c3c(=O)cc(-c4ccccc4Cl)oc23)[C@H](O)C1 [Flavopiridol_(Hydrochloride)]	0.995
Cc1c(N)c(=O)n(-c2ccccc2)n1C [Ampyrone]	0.708
CCN(CC)C(=O)[C@@]1(c2ccccc2)C[C@H]1CN [Milnacipran_((1S-cis)_hydrochloride)]	0.67
Clc1ccc(COC(Cn2ccnc2)c2ccc(Cl)cc2Cl)c(Cl)c1 (configuration not stated) [Miconazole_(nitrate)]	1.09
CC(=O)c1c(C)c2cnc(Nc3ccc(N4CCNCC4)cn3)nc2n(C2CCCC2)c1=O [Palbociclib_(isethionate)]	0.421
C[C@@]1(c2cc(NC(=O)c3ccc(C#N)cn3)ccc2F)C=CSC(N)=N1 [Atabecestat]	0.547
CCCCN1CCCCC1C(=O)Nc1c(C)cccc1C (configuration not stated) [Bupivacaine_(hydrochloride)]	0.836
Nc1nc2[nH]cc(CCc3ccc(C(=O)N[C@@H](CCC(=O)O)C(=O)O)cc3)c2c(=O)[nH]1 [Pemetrexed_(disodium_hemipenta_hydrate)]	1.03
CN1C(=O)OC(C)(C)C1=O [Trimethadione]	0.751
CCOc1nc2cccc(C(=O)O)c2n1Cc1ccc(-c2ccccc2-c2nnn[nH]2)cc1 [Candesartan]	1.1
N[C@H]1CONC1=O [L-Cycloserine]	0.883
CN(C)CCC=C1c2ccccc2C=Cc2ccccc21 [Cyclobenzaprine_(hydrochloride)]	0.59
CC(=O)Oc1ccccc1C(=O)O [Aspirin]	0.579
CC(C)Nc1cccnc1N1CCN(C(=O)c2cc3cc(NS(C)(=O)=O)ccc3[nH]2)CC1 [Delavirdine_(mesylate)]	0.749
CCCN[C@H]1CCc2nc(N)sc2C1 [Pramipexole_(dihydrochloride_hydrate)]	0.763
CCOC(=O)C1=CCCC[C@H]1S(=O)(=O)Nc1ccc(F)cc1Cl [Resatorvid]	0.156
Cc1cnc(NC(=O)C2=C(O)c3ccccc3S(=O)(=O)N2C)s1 [Meloxicam]	0.731

Structure (SMILES)	synaptosome phagocytic index
O=c1n(CCCN2CCN(c3cccc(Cl)c3)CC2)nc2ccccn12 [Trazodone_(hydrochloride)]	1.39
Nc1ncnc2c1ncn2[C@@H]1O[C@H](CO)[C@@H](O)[C@H]1O [Adenosine]	0.51
COc1ccc(NS(=O)(=O)c2ccc(N)cc2)nn1 [Sulfamethoxypyridazine]	1.03
CC1(C)O[C@@H]2[C@@H](CO[C@@]3(COS(N)(=O)=O)OC(C)(C)O[C@@H]23)O1 [Topiramate]	1.08
N#Cc1cccc(C(=O)Nc2cc(-c3ccccc3)nn2-c2ccccc2)c1	0.299
Cc1cc(C)cc(OCC2CNC(=O)O2)c1 (configuration not stated) [Metaxalone]	0.757
COc1ccc(OCCN2CCN(C(=O)c3cc4ccccc4[nH]3)CC2)cc1	1.22
CNCCCN1c2ccccc2CCc2ccccc21 [Desipramine_hydrochloride]	1.13
Nc1cccc2c1C(=O)N(C1CCC(=O)NC1=O)C2=O (configuration not stated) [Pomalidomide]	0.545
CN1CCC(=C2c3ccccc3C=Cc3ccccc32)CC1 [Cyproheptadine_(hydrochloride)]	0.741
CC[C@@]12C=C(C(=O)O)n3c4c(c5ccccc53)CCN(CCC1)[C@H]42 [Apovincaminic_acid_(hydrochloride_salt)]	0.745
Nc1cccc2c1CN(C1CCC(=O)NC1=O)C2=O (configuration not stated) [Lenalidomide]	1.11
OCCOCCN1CCN(C2=Nc3ccccc3Sc3ccccc32)CC1 [Quetiapine]	0.906
CN(C)CCOc1ccc(-c2nc(-c3ccncc3)c(-c3ccc4c(c3)CC/C4=N\O)[nH]2)cc1	0.684
Cn1cc(-c2ccncc2)c(-c2ccc(OCc3ccc4ccccc4n3)cc2)n1 [Mardepodect]	0.723
O=c1c(-c2ccc(O)cc2)coc2cc(O)ccc12 [Daidzein]	0.94
CN[C@@H]1[C@H](O[C@H]2[C@H](O[C@H]3[C@H](O)[C@@H](O)[C@H](N=C(N)N)[C@@H](O)[C@@H]3N=C(N)N)O[C@@H](C)[C@]2(O)C=O)O[C@@H](CO)[C@H](O)[C@H]1O [Streptomycin_(sulfate)]	0.697
CCC(=O)NCC[C@@H]1CCc2ccc3c(c21)CCO3 [Ramelteon]	0.767
